Source: PubChem BioAssay
“And” between values parts separate entries of the source, which are not always exact repeats. Equal entries are not always repeated. The source made the active and inactive calls.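 Rule for the calls, unless noted: active = thallium flux through the channel raised or lowered by more than 3 SD from vehicle-only wells, actives on both sides; inactive = the rest.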

Legend:
[1] = P. berghei load reduction in hepatocytes – cell-based, HepG2, luciferase luminescence, HepG2 viability, primary screen (AID 624349; in the data active = parasite load remaining mostly below about 12%, no sharp cut-off; inactive = mostly above about 10%;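 note: 100% = mean of DMSO negative control wells on the same plate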); conditions: P. berghei liver stage in HepG2, luciferase luminescence, concentration not given here; parasite load remaining: stronger effect = lower value; viability: measured here: HepG2 viability without parasites
[2] = signal quenchers or enhancers, Cy5 substrate/SSB – biochemical, NIH Clinical Collection, E. coli SSB, artefact control for HCV NS3 helicase inhibitor project (AID 743268; call rule not given here); conditions: Cy5-oligo bound E. coli SSB, fluorescence interference
[3] = tested on: Hepatitis C virus NS3 helicase; assay: blockers of NS3h binding to DNA – biochemical, fluorescence polarization, NIH Clinical Collection, primary screen (AID 743270; call rule not given here); conditions: NS3 helicase binding to Cy5-dT15 DNA, stronger effect = higher value, concentration not given here
[4] = molecular target: Single-stranded DNA-binding protein (Escherichia coli (strain K12)) (UniProt P0AGE0); assay: SSB-ssDNA binding inhibitors – biochemical, fluorescence polarization, NIH Clinical Collection, counter-screen for HCV NS3 helicase inhibitor project (AID 743271; in the data active = inhibition above about 28%); conditions: E. coli SSB-DNA binding, stronger effect = higher value, concentration not given here
[5] = compounds distorting NS3 helicase fluorescence signal – biochemical, NIH Clinical Collection, artefact control for HCV NS3 helicase inhibitor project (AID 743272; call rule not given here;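 note: HCV NS3 helicase with a Cy5 labelled single stranded DNA probe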); conditions: fluorescence interference counterscreen, HCV NS3 helicase assay; stronger effect = lower value
[6] = tested on: Neuropilin-2 / VEGF-C interaction (human); assay: small molecules blocking Neuropilin-2/VEGF-C interaction – biochemical, microplate binding format, z-score (AID 743281; call rule not given here); conditions: microplate NRP2/VEGF-C binding assay; stronger effect = lower value
[7] = viability loss with induced miR-34 in A549 – imaging, A549 dox-inducible miR-34, nuclei and caspase counts, primary screen (AID 1347080;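 active = compounds whose cell count with miR-34 switched on is under 0.7 times the count with it off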); conditions: A549 miR-34 inducible, Hoechst nuclei count, 48 h
[8] = galactose survival enhancers in mitochondrial complex I cybrids – cell-based, galactose medium, ATP luminescence, primary screen (AID 1645843;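 active = z-score of at least 1.8 in each of two replicates, scored against plate mean and spread of sample wells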;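 note: positive z means more ATP and so rescue of galactose-driven cybrid death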); conditions: complex I mutant cybrid cells, 72 h, stronger effect = higher value
F380Y = assay: BK channel mutant inhibitors and activators – cell-based, U2OS BacMam, thallium flux, beta subunits, selectivity assay, profiling panel (AID 1259406); conditions: U2OS BacMam BK variants, at 30 µM;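 note: initial slope of Thallos dye fluorescence rise after thallium is added; log ratio against the mean of 0.3% DMSO vehicle wells on the same plate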
F380Y/beta2Delta = assay: as above; conditions: U2OS BacMam BK variants, at 30 µM
[9] = molecular target: Calcium-activated potassium channel subunit alpha-1 (Homo sapiens) + Leucine-rich repeat-containing protein 26 (Homo sapiens) (UniProt Q12791+Q2I0M4); assay: as above; conditions: U2OS BacMam BK variants, F380Y/Slo1WT/gamma1, at 30 µM
Chain of Calcium-activated potassium channel subunit alpha-1 (Homo sapiens) + Leucine-rich repeat-containing protein 26 (Homo sapiens) (Q2I0M4 whole entry, looked up, one chain of several): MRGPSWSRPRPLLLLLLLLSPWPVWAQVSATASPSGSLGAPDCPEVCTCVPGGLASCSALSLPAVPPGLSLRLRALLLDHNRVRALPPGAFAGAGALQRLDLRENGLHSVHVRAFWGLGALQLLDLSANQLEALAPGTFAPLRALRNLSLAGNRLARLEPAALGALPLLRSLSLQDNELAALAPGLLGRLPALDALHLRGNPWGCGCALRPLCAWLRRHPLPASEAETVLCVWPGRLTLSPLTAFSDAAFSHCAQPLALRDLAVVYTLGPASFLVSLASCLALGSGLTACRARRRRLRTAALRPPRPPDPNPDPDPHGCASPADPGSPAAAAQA

R275C = assay: as above; conditions: U2OS BacMam BK variants, at 30 µM
R275C/beta1 = assay: as above; conditions: U2OS BacMam BK variants, at 30 µM
R275C/beta2Delta = assay: as above; conditions: U2OS BacMam BK variants, at 30 µM
F380Y/beta1 = assay: as above; conditions: U2OS BacMam BK variants, at 30 µM
F380Y/beta4 = assay: as above; conditions: U2OS BacMam BK variants, at 30 µM
R275C/beta4 = assay: as above; conditions: U2OS BacMam BK variants, at 30 µM
R275C/Slo1WT/beta2 = assay: as above; conditions: U2OS BacMam BK variants, at 30 µM
[10] = MELAS cybrid and Rieske KO viability enhancers – cell-based, MELAS cybrids, Rieske KO mouse fibroblasts, CellTiter-Glo, primary screen (AID 1508586;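 active = mean z-score across replicates of 1.96 or higher in either the MELAS or the Rieske mutant cell line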;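 note: z relative to plate mean and SD of compound and empty wells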); conditions: low glucose
[11] = modulation of C. elegans fzo-1 (AID 1259413; call rule not given here;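 note: fzo-1 mutant C. elegans worms in liquid wells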); conditions: C. elegans fzo-1 modulator screen, mean read-out; stronger effect = higher value
[12] = stronger effect = lower value, cell number ratio, induced over uninduced
[13] = measured here: relative caspase fold change +Dox/-Dox
[14] = measured here: total cells with miR-34 induction, stronger effect = lower value
[15] = measured here: total cells without miR-34 induction

CN(C)CC/C=C1/c2ccccc2COc2ccccc21
active: log fold change Tl+ flux (F380Y) 0.124 | log fold change Tl+ flux (F380Y/beta2Delta) 0.0845
73% and 104% and 60.2%: viability [1]
inactive: parasite load remaining [1] 72.1% and 22.2% and 49.1% | fluorescence ratio [2] 0.97 | inhibition [3] -1.98% | inhibition [4] -0.1% | fluorescence ratio [5] 0.93 | z-score [6] -0.308 | fold change [7, 12] 0.906 and 0.927 | z-score [8] -0.705 | log fold change Tl+ flux [9] 0.0355 | log fold change Tl+ flux (R275C) 0.0343 | log fold change Tl+ flux (R275C/beta1) 0.0624 | log fold change Tl+ flux (R275C/beta2Delta) 0.0478
8570 and 9810: cell count [7, 14]
1.31 and 1.98: fold change [7, 13]
9460 and 10600: cell count [7, 15]

CO[C@H]1C=CO[C@@]2(C)Oc3c(C)c(O)c4c(O)c(c5c(nc6cc(C)ccn65)c4c3C2=O)NC(=O)C(C)=CC=C[C@H](C)[C@H](O)[C@@H](C)[C@@H](O)[C@@H](C)[C@H](OC(C)=O)[C@@H]1C
active: log fold change Tl+ flux (F380Y) -0.487 | log fold change Tl+ flux (F380Y/beta1) -0.224 | log fold change Tl+ flux (F380Y/beta2Delta) -0.411 | log fold change Tl+ flux (F380Y/beta4) -0.508 | log fold change Tl+ flux [9] -0.124 | log fold change Tl+ flux (R275C) -0.242
78.8%: viability [1]
inactive: parasite load remaining [1] 97.9% | fluorescence ratio [2] 0.98 | inhibition [3] 1.19% | inhibition [4] 1.44% | fluorescence ratio [5] 1.01 | log fold change Tl+ flux (R275C/beta1) 0.0122 | log fold change Tl+ flux (R275C/beta2Delta) -0.0244 | log fold change Tl+ flux (R275C/beta4) -0.0127 | log fold change Tl+ flux (R275C/Slo1WT/beta2) -0.00936

CC(=O)O[C@@]12CO[C@@H]1C[C@H](O)[C@@]1(C)C(=O)[C@H](O)C3=C(C)[C@@H](OC(=O)[C@H](O)[C@@H](NC(=O)OC(C)(C)C)c4ccccc4)C[C@](O)([C@@H](OC(=O)c4ccccc4)[C@H]21)C3(C)C
76.2%: viability [1]
0.54: z-score ([10]; Rieske KO mouse fibroblast survival, CellTiter-Glo 72 h)
active: log fold change Tl+ flux (R275C/beta1) 0.104
inactive: parasite load remaining [1] 78.3% | fluorescence ratio [2] 0.95 | inhibition [3] 5.15% | inhibition [4] 9.14% | fluorescence ratio [5] 0.93 | z-score ([10]; MELAS cybrid survival, CellTiter-Glo 48 h, stronger effect = higher value) -2.05 | log fold change Tl+ flux (F380Y) -0.0323 | log fold change Tl+ flux (F380Y/beta1) -0.0744 | log fold change Tl+ flux (F380Y/beta2Delta) -0.0313 | log fold change Tl+ flux (F380Y/beta4) -0.0802 | log fold change Tl+ flux [9] -0.035 | log fold change Tl+ flux (R275C) -0.041 | log fold change Tl+ flux (R275C/beta2Delta) 0.0412 | log fold change Tl+ flux (R275C/beta4) 0.0296 | log fold change Tl+ flux (R275C/Slo1WT/beta2) 0.000404

CN(C)c1ccc(O)c2c1C[C@H]1C[C@H]3[C@H](N(C)C)C(=O)C(C(N)=O)=C(O)C3(O)C(=O)C1=C2O (stereo partly drawn)
inactive: mean signal [11] 263

CO[C@H]1O[C@@H]2O[C@@]3(C)CC[C@H]4[C@H](C)CC[C@@H]([C@H]1C)[C@@]24OO3
inactive: parasite load remaining [1] 32% | fluorescence ratio [2] 1.02 | inhibition [3] -1.97% | inhibition [4] -3.54% | fluorescence ratio [5] 1 | z-score [6] -0.742 | mean signal [11] 291 | log fold change Tl+ flux (F380Y) -0.0298 | log fold change Tl+ flux [9] -0.00699 | log fold change Tl+ flux (R275C) 0.0256 | log fold change Tl+ flux (R275C/beta1) -0.0131 | log fold change Tl+ flux (R275C/beta2Delta) -0.00466
active: log fold change Tl+ flux (F380Y/beta2Delta) -0.0746
66.6%: viability [1]

CCC(=O)OCC(=O)[C@@]1(OC(=O)CC)[C@@H](C)C[C@H]2[C@@H]3CCC4=CC(=O)C=CC4(C)[C@@]3(Cl)[C@@H](O)CC21C (stereo partly drawn)
inactive: mean signal [11] 228

CC(C)CC(NC(=O)C(COC(C)(C)C)NC(=O)C(Cc1ccc(O)cc1)NC(=O)C(CO)NC(=O)C(Cc1c[nH]c2ccccc12)NC(=O)C(Cc1cnc[nH]1)NC(=O)C1CCC(=O)N1)C(=O)N[C@@H](CCCN=C(N)N)C(=O)N1CCCC1C(=O)NNC(N)=O (stereo partly drawn)
90.6%: viability [1]
active: log fold change Tl+ flux (R275C/Slo1WT/beta2) 0.0919
inactive: parasite load remaining [1] 82.9% | fluorescence ratio [2] 0.89 | inhibition [3] -0.22% | inhibition [4] 7.48% | fluorescence ratio [5] 0.87 | z-score [6] -0.441 | log fold change Tl+ flux (F380Y) -0.0277 | log fold change Tl+ flux (F380Y/beta1) 0.02 | log fold change Tl+ flux (F380Y/beta2Delta) -0.0184 | log fold change Tl+ flux (F380Y/beta4) 0.00509 | log fold change Tl+ flux [9] -0.0112 | log fold change Tl+ flux (R275C) -0.0448 | log fold change Tl+ flux (R275C/beta1) 0.00576 | log fold change Tl+ flux (R275C/beta2Delta) -0.00625 | log fold change Tl+ flux (R275C/beta4) -0.0787

CO[C@H]1/C=C/O[C@@]2(C)Oc3c(C)c(O)c4c(O)c(c(C=NN5CCN(C6CCCC6)CC5)c(O)c4c3C2=O)NC(=O)/C(C)=C\C=C\[C@H](C)[C@H](O)[C@@H](C)[C@@H](O)[C@@H](C)[C@H](OC(C)=O)[C@@H]1C
92%: viability [1]
inactive: parasite load remaining [1] 21% | fluorescence ratio [2] 1.06 | inhibition [3] -0.45% | inhibition [4] -0.48% | fluorescence ratio [5] 0.94 | fold change [7, 12] 0.995 | z-score [8] -1.41 | log fold change Tl+ flux (F380Y) 0.0494 | log fold change Tl+ flux (F380Y/beta1) 0.0885 | log fold change Tl+ flux [9] 0.0279 | log fold change Tl+ flux (R275C) 0.0114 | log fold change Tl+ flux (R275C/beta2Delta) 0.0213 | log fold change Tl+ flux (R275C/Slo1WT/beta2) 0.0216
1.52: fold change [7, 13]
8010: cell count [7, 14]
active: log fold change Tl+ flux (F380Y/beta2Delta) 0.179 | log fold change Tl+ flux (F380Y/beta4) 0.152 | log fold change Tl+ flux (R275C/beta1) 0.161 | log fold change Tl+ flux (R275C/beta4) 0.283
8050: cell count [7, 15]

CC1c2cccc(O)c2C(O)=C2C(=O)[C@]3(O)C(O)=C(C(N)=O)C(=O)[C@@H](N(C)C)[C@@H]3C[C@@H]21 (stereo partly drawn)
1.44: fold change [7, 13]
inactive: parasite load remaining [1] 60.3% | fluorescence ratio [2] 1.04 | inhibition [3] -1.36% | fluorescence ratio [5] 0.95 | fold change [7, 12] 1 | z-score [8] -0.345 | log fold change Tl+ flux (F380Y) -0.00643 | log fold change Tl+ flux (F380Y/beta1) -0.038 | log fold change Tl+ flux (F380Y/beta2Delta) 0.00306 | log fold change Tl+ flux (F380Y/beta4) -0.0368 | log fold change Tl+ flux [9] 0.011 | log fold change Tl+ flux (R275C) -0.004 | log fold change Tl+ flux (R275C/beta1) -0.0442 | log fold change Tl+ flux (R275C/beta2Delta) -0.00508 | log fold change Tl+ flux (R275C/beta4) 0.0272 | log fold change Tl+ flux (R275C/Slo1WT/beta2) 0.0157
97.3%: viability [1]
11000: cell count [7, 14] | cell count [7, 15]
active: inhibition [4] 28.5%

O=C1CN(N=Cc2ccc([N+](=O)[O-])o2)C(=O)N1
10400: cell count [7, 15]
active: log fold change Tl+ flux (R275C/Slo1WT/beta2) -0.117
9510: cell count [7, 14]
inactive: parasite load remaining [1] 0.39% | fluorescence ratio [2] 1 | inhibition [3] -3.18% | inhibition [4] -0.48% | fluorescence ratio [5] 1 | fold change [7, 12] 0.912 | z-score [8] -1.36 | log fold change Tl+ flux (F380Y) -0.0264 | log fold change Tl+ flux (F380Y/beta1) -0.025 | log fold change Tl+ flux (F380Y/beta2Delta) -0.0429 | log fold change Tl+ flux (F380Y/beta4) -0.00406 | log fold change Tl+ flux [9] 0.0181 | log fold change Tl+ flux (R275C) 0.0135 | log fold change Tl+ flux (R275C/beta1) -0.0666 | log fold change Tl+ flux (R275C/beta2Delta) 0.0336 | log fold change Tl+ flux (R275C/beta4) -0.0417
54.9%: viability [1]
2: fold change [7, 13]
